Reference: PubChem BioAssay (EPA / NIEHS)
Several values for one entry are separate records, joined by “and”; a condition that tells them apart may be missing. Identical values can stand only once. Records with an inconclusive call do not appear. The source holds several records for some structures; these can differ, active in one and inactive in another. Activity calls are given as the source filed them. How the source made its calls: active means hit-call score of the fitted dose curve at least 0.9, where 1 is the maximum; inconclusive means response in the unintended direction; inactive means score below 0.9.

Test: Tanguay_ZF_120hpf_BRAI_legacy: (Legacy) Oregon State University Tanguay Lab 120 Hour Post-fertilization zebrafish Assay for Brain Malformation (AID 2283641)
Experimental: Tanguay_ZF_120hpf_legacy is a whole embryo, multiplexed endpoint assay using zebrafish larvae exposed for 120 hours post fertilization on a 96-well plate.Tanguay_ZF_120hpf_BRAI_legacy is one of one assay component(s) measured or calculated from the Tanguay_ZF_120hpf_legacy assay. It is designed to make measurements of zebrafish development as detected with brightfield microscopy of developing zebrafish embryos.Data from the assay component Tanguay_ZF_120hpf_BRAI_legacy was analyzed into 1 assay endpoints. This assay endpoint, Tanguay_ZF_120hpf_BRAI_legacy, was analyzed in the positive analysis fitting direction relative to DMSO as the negative control and baseline of activity. Using a type of morphology reporter, gain-of-signal activity can be used to understand changes in developmentals as they relate to the whole embryo. To generalize the intended target to other relatable targets, this assay endpoint is annotated to the zebrafish development intended target family, where the subfamily is brain morphogenesis.
Zebrafish husbandry: Tropical 5D wild-type adult zebrafish were housed in at an approximate density of 1000 per 100 gallon tank at the Sinnhuber Aquatic Research Laboratory, Oregon State University, Corvallis, OR. Each tank was kept at standard laboratory conditions of 28C on a 14-h light/10-h dark photoperiod in fish water consisting of reverse osmosis water supplemented with a commercially available salt (Instant Ocean). Spawning funnels were placed into the tanks the night prior, and embryos were collected and staged. […] Ten microliters of each row of dilution plate 2 was added to 2 exposure plates. The final DMSO concentration used was 0.64% (vol/vol). Thirty-two embryos were also exposed to 5uM trimethyltin chloride (positive control). Plates were sealed to prevent evaporation and foil covered to reduce light exposure and kept in a 28C incubator. Embryos were statically exposed until 120 hpf. At 24 hpf, embryos were assessed for photomotor response using a custom photomotor response analysis tool (PRAT) and for developmental toxicity endpoints (MO24: mortality at 24 hpf, DP: developmental progression, SM: spontaneous movement, and NC: notochord distortion). At 120 hpf, locomotor activity was measured using Viewpoint Zebralab and assessed for 18 endpoints. Zebrafish acquisition and analysis program (ZAAP), a custom program designed to inventory, acquire, and manage zebrafish data, was used to collect developmental endpoints as either present or absent (i.e., binary responses were recorded). If mortality occurred for an embryo (at either 24 or 120 hpf), the non-mortality endpoints were not measured.
For `N#CN`, the outcome was “inactive”.
With `CCC(C)(NC(=O)c1cc(Cl)c(C)c(Cl)c1)C(=O)CCl` (stereo not given) the outcome was “inactive”.
With `O=C(Nc1ccccc1)Nc1cnns1` the outcome was “inactive”.
With `CC(C)(C)C(O)C(Oc1ccc(Cl)cc1)n1cncn1` (stereo not given) the AC50 was 49.8 µM (active) and 33.6 µM (active) and 48.3 µM (active).
In the case of `Cc1[nH]c(=O)n(C(C)(C)C)c(=O)c1Cl`, the outcome is reported as “inactive”.
For `COP(=S)(OC)Oc1ccc([N+](=O)[O-])cc1`, the outcome was “inactive”.
In the case of `C[C@H]1[C@H](c2ccc(Cl)cc2)SC(=O)N1C(=O)NC1CCCCC1`, the outcome is reported as “inactive”.
With `CC(C)OC(=O)Nc1cccc(Cl)c1` the AC50 was 39.5 µM (active).
With `O=C1c2ccccc2C(=O)N1SC(Cl)(Cl)Cl` the outcome was “inactive”.
For `O=S1OCC2C(CO1)C1(Cl)C(Cl)=C(Cl)C2(Cl)C1(Cl)Cl` (stereo not given), the outcome was “inactive”.
With `OCCOc1ccccc1` the outcome was “inactive”.
For `CNC(=O)Oc1cccc(N=CN(C)C)c1`, the outcome was “inactive”.
For `CCOCN(C(=O)CCl)c1c(C)cccc1CC`, the outcome was “inactive”.
For `CC(C)(C)C(O)/C(=C\c1ccc(Cl)cc1Cl)n1cncn1` (stereo not given), the AC50 was 8.24 µM (active).
With `CN1CSC(=S)N(C)C1` the outcome was “inactive”.
In the case of `CC1(C)C(C=C(Cl)Cl)C1C(=O)OC(C#N)c1ccc(F)c(Oc2ccccc2)c1` (stereo not given), the outcome is reported as “inactive”.
For `N#Cc1c(Cl)c(Cl)c(Cl)c(C#N)c1Cl`, the outcome was “inactive”.
With `CCOC1Oc2ccc(OS(C)(=O)=O)cc2C1(C)C` (stereo not given) the outcome was “inactive”.
In the case of `COP(=O)(OC)OC=C(Cl)Cl`, the outcome is reported as “inactive”.
For `O=S(=O)(O)C(F)(F)C(F)(F)C(F)(F)C(F)(F)C(F)(F)C(F)(F)C(F)(F)C(F)(F)F`, the AC50 was 34.2 µM (active) and the outcome was “inactive”.
For `CCN(CC)C(=O)SCc1ccc(Cl)cc1`, the outcome was “inactive”.
With `O=C(O)COc1ccc(Cl)cc1Cl` the outcome was “inactive”.
For `O=C(O)CCCOc1ccc(Cl)cc1Cl`, the outcome was “inactive”.
For `O=[N+]([O-])/N=C1\NCCN1Cc1ccc(Cl)nc1`, the outcome was “inactive”.
For `ClC1C(Cl)C(Cl)C(Cl)C(Cl)C1Cl` (stereo not given), the outcome was “inactive”.
In the case of `COc1nn(CSP(=S)(OC)OC)c(=O)s1`, the outcome is reported as “inactive”.
In the case of `Clc1ccccc1-c1nnc(-c2ccccc2Cl)nn1`, the outcome is reported as “inactive”.
For `C#CCN1C(=O)COc2cc(F)c(N3C(=O)C4=C(CCCC4)C3=O)cc21`, the outcome was “inactive”.
For `CCc1ccc(C(=O)NN(C(=O)c2cc(C)cc(C)c2)C(C)(C)C)cc1`, the outcome was “inactive”.
In the case of `CC1(c2ccc(Oc3ccccc3)cc2)OC(=O)N(Nc2ccccc2)C1=O` (stereo not given), the outcome is reported as “inactive”.
With `O=[N+]([O-])c1c(Cl)c(Cl)c(Cl)c(Cl)c1Cl` the outcome was “inactive”.
In the case of `CC[C@H](C)[C@H]1O[C@]2(C=C[C@@H]1C)C[C@@H]1C[C@@H](C/C=C(\C)[C@@H](O[C@H]3C[C@H](OC)[C@@H](O[C@H]4C[C@H](OC)[C@@H](O)[C@H](C)O4)[C@H](C)O3)[C@@H](C)/C=C/C=C3\CO[C@@H]4[C@H](O)C(C)=C[C@@H](C(=O)O1)[C@]34O)O2` (tested in a mixture with another compound), the AC50 is reported as 15.6 µM (active).
For `CNC(=O)/C=C(\C)OP(=O)(OC)OC`, the outcome was “inactive”.
In the case of `Oc1ccc(Cl)cc1Cc1ccccc1`, the outcome is reported as “inactive”.
In the case of `Oc1cc(Cl)ccc1Oc1ccc(Cl)cc1Cl`, the outcome is reported as “inactive”.
In the case of `CCCN(CCOc1c(Cl)cc(Cl)cc1Cl)C(=O)n1ccnc1`, the outcome is reported as “inactive”.
For `O=C(O)C(F)(F)C(F)(F)C(F)(F)C(F)(F)C(F)(F)C(F)(F)C(F)(F)F`, the outcome was “inactive”.
In the case of `CNC(=O)Oc1ccccc1OC(C)C`, the outcome is reported as “inactive”.
In the case of `COP(=S)(OC)Oc1ccc(SC)c(C)c1`, the outcome is reported as “inactive”.
